Measured values from PubChem BioAssay.
Calls of active or inactive are those of the source.

Key:
[1] = test system: Plasmodium falciparum Sir2 (PF13_0152, Sir2A); assay: Plasmodium falciparum Sir2A binding compounds – biochemical, small-molecule microarray, 635 nm fluorescence, primary screen (AID 1098); conditions: fluorescence 635 nm, higher = more signal;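 also: score merges spot fluorescence intensity with its signal-to-noise ratio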
[2] = probe aDKK1 binding to arrayed compounds – biochemical, biotinylated probe, 635/667 nm fluorescence, primary screen (AID 1099); conditions: small-molecule microarray, higher = more signal;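 also: score merges 667nm spot fluorescence with signal to noise across triplicate slides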
[3] = probe aCHRDL2 binding to arrayed compounds – biochemical, biotinylated probe, 635/667 nm fluorescence, primary screen (AID 1100); conditions: small-molecule microarray, higher = more signal
[4] = change in splice reporter luminescence, either direction, cell-based, HEK293, spliceosome inhibition project, primary screen (AID 1101); conditions: HEK293 splicing luciferase reporter, 24 h, higher = more signal, called active from +8 up or from −8 down;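 also: HEK293 cells carrying a splicing-competent luciferase reporter gene; test concentration not given here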
[5] = biological target: Fibroblast growth factor 10 (Homo sapiens) (UniProt O15520); assay: compounds binding fibroblast growth factor 10 – biochemical, small-molecule microarray, 635 nm fluorescence, primary screen (AID 1102); conditions: FGF10 binding, fluorescence 635 nm, higher = more signal
[6] = test system: glycogen synthase kinase-3 (GSK3A per assay name; protocol says GSK3B); assay: compounds binding glycogen synthase kinase-3 – biochemical, small-molecule microarray, 635 nm fluorescence, GSK3A, primary screen (AID 1103); conditions: fluorescence 635 nm, higher = more signal; also: the record names both GSK3A and GSK3B
[7] = biological target: Epidermal growth factor receptor (Homo sapiens) (UniProt P00533); assay: compounds binding epidermal growth factor receptor – biochemical, small-molecule microarray, 635 nm fluorescence, primary screen (AID 1104); conditions: EGFR binding, higher = more signal;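 also: score merges 667 nm emission intensity with spot signal to noise over triplicate slides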
[8] = biological target: Follistatin-related protein 3 (Homo sapiens) (UniProt O95633); assay: compounds binding follistatin-related protein 3 – biochemical, small-molecule microarray, 635 nm fluorescence, primary screen (AID 1105); conditions: FSTL3 binding, higher = more signal;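 also: score merges emission near 667 nm and signal to noise per printed spot across three slides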
[9] = biological target: Dickkopf-related protein 1 (Homo sapiens) (UniProt O94907); assay: small molecules binding DKK1 protein – biochemical, small-molecule microarray, 635 nm fluorescence scan, primary screen (AID 1106); conditions: higher = more signal;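 also: score merges emission near 667 nm with signal to noise over three replicate slides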
[10] = test system: Inhibin beta A chain (activin A); assay: small molecules binding activin A – biochemical, small-molecule microarray, 635 nm fluorescence scan, primary screen (AID 1107); conditions: INHBA, higher = more signal;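 also: mouse activin A protein probed at 4.33 µg/mL on printed slides; score merges bound-protein fluorescence near 667 nm with spot signal-to-noise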
[11] = test system: Human papillomavirus type 1a protein E7 (residues 44-93); assay: small molecules binding HPV E7 44-93 – biochemical, small-molecule microarray, residues 44-93, 635 nm fluorescence, primary screen (AID 1108); conditions: fluorescence 635 nm, higher = more signal;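 also: E7 fragment applied at 1 µg/mL in TBST for 1 h at 4 C; score combines spot fluorescence with its signal to noise ratio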
[12] = hepatitis C replication reporter changes, two-sided – Huh7 cells, luciferase reporter, HCV replication inhibitor project, primary screen (AID 1109); conditions: Huh7 HCV replicon luciferase reporter, 48 h; higher = more signal;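 also: huh7 hepatoma cells harbouring a luciferase neomycin HCV replicon reporter; luciferase luminescence as measure of HCV replicon replication; test concentration not given here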
[13] = biological target: Left-right determination factor 2 (Homo sapiens) (UniProt O00292); assay: small molecules binding LEFTY2 protein – biochemical, small-molecule microarray, 635 nm fluorescence scan, primary screen (AID 1110); conditions: higher = more signal
[14] = biological target: Calmodulin-1 (Homo sapiens) (UniProt P0DP23); assay: small molecules binding calmodulin-1 with EGTA – biochemical, small-molecule microarray, Cy5-labelled CALM1, profiling panel (AID 1111); conditions: Cy5-CALM1 binding fluorescence, higher = more signal;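 also: labelled calmodulin applied in Tris saline Tween buffer holding calcium plus EGTA and DTT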
[15] = biological target: Calmodulin-1 (Homo sapiens) (UniProt P0DP23); assay: small molecules binding Ca-loaded calmodulin-1 – biochemical, small-molecule microarray, Cy5-labelled CALM1, plus calcium, artefact control for SMM control-protein annotation, profiling panel (AID 1112); conditions: Cy5-CALM1 binding fluorescence, higher = more signal;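 also: score merges spot fluorescence with signal to noise from triplicate slides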
[16] = probe aWnt5a binding to arrayed compounds – biochemical, biotinylated probe, 635/667 nm fluorescence, primary screen (AID 1113); conditions: small-molecule microarray, higher = more signal;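 also: score merges 667 nm fluorescence intensity with signal-to-noise per printed feature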
[17] = probe aShh binding to arrayed compounds – biochemical, biotinylated probe, 635/667 nm fluorescence, primary screen (AID 1114); conditions: small-molecule microarray, higher = more signal;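 also: probe is biotin-labelled aShh protein from a stem cell growth factor screen; measures binding of labelled protein to compounds printed on the slide; score merges feature fluorescence at 667 nm with signal-to-noise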
[18] = probe aNog binding to arrayed compounds – biochemical, biotinylated probe, 635/667 nm fluorescence, primary screen (AID 1115); conditions: small-molecule microarray, higher = more signal;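 also: probe is biotinylated aNog protein used at 0.15 µg/mL for 1 h at 4 C; z-score combines 667 nm fluorescence of each spot with its signal to noise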
[19] = biological target: Torsin-1A-interacting protein 1 (Homo sapiens) (UniProt Q5JTV8); assay: compound microarray binding of lysate hLAP1 – cell lysate, small-molecule microarray, COS7 lysate, 635/667 nm fluorescence, primary screen (AID 1116); conditions: 635 nm fluorescence, higher = more signal
[20] = biological target: Alpha-bungarotoxin (Bungarus multicinctus) (UniProt P60615); assay: compounds binding labelled alpha-BTX control protein – biochemical, small-molecule microarray, Alexa647 label, 635/667 nm fluorescence, artefact control for SMM control protein annotation, profiling panel (AID 1117); conditions: alpha-BTX-A647 binding fluorescence, higher = more signal
Sequence of Alpha-bungarotoxin (Bungarus multicinctus) (P60615 whole entry, looked up): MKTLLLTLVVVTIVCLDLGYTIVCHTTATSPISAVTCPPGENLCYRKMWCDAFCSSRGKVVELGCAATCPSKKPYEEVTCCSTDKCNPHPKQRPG

Sequence of Dickkopf-related protein 1 (Homo sapiens) (O94907 whole entry, looked up): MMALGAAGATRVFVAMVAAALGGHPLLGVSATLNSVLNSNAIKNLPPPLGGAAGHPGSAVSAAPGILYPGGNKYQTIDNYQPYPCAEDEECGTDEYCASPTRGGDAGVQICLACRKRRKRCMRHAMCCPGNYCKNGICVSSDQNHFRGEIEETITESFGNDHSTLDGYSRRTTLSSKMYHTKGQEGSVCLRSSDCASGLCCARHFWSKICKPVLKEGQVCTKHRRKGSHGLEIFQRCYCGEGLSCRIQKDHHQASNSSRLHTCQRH
Sequence of Left-right determination factor 2 (Homo sapiens) (O00292 whole entry, looked up): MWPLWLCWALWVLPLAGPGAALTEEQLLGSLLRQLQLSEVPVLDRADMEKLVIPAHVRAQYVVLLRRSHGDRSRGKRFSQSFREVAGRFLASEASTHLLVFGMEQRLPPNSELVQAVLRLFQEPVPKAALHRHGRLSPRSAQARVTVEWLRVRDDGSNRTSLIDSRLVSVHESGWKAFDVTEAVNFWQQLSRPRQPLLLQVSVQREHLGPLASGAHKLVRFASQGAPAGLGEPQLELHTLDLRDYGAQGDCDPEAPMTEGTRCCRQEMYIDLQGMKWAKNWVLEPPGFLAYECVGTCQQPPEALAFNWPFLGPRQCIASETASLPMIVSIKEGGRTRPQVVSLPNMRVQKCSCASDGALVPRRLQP
Sequence of Follistatin-related protein 3 (Homo sapiens) (O95633 whole entry, looked up): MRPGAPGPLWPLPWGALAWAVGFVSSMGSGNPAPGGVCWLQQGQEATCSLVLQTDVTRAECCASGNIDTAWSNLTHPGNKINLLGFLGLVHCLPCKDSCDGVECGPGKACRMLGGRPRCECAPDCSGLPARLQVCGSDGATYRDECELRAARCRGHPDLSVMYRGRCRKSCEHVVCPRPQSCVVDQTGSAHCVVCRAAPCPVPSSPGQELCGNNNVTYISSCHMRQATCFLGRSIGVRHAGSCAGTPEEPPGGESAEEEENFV
Sequence of Epidermal growth factor receptor (Homo sapiens) (P00533 whole entry, looked up): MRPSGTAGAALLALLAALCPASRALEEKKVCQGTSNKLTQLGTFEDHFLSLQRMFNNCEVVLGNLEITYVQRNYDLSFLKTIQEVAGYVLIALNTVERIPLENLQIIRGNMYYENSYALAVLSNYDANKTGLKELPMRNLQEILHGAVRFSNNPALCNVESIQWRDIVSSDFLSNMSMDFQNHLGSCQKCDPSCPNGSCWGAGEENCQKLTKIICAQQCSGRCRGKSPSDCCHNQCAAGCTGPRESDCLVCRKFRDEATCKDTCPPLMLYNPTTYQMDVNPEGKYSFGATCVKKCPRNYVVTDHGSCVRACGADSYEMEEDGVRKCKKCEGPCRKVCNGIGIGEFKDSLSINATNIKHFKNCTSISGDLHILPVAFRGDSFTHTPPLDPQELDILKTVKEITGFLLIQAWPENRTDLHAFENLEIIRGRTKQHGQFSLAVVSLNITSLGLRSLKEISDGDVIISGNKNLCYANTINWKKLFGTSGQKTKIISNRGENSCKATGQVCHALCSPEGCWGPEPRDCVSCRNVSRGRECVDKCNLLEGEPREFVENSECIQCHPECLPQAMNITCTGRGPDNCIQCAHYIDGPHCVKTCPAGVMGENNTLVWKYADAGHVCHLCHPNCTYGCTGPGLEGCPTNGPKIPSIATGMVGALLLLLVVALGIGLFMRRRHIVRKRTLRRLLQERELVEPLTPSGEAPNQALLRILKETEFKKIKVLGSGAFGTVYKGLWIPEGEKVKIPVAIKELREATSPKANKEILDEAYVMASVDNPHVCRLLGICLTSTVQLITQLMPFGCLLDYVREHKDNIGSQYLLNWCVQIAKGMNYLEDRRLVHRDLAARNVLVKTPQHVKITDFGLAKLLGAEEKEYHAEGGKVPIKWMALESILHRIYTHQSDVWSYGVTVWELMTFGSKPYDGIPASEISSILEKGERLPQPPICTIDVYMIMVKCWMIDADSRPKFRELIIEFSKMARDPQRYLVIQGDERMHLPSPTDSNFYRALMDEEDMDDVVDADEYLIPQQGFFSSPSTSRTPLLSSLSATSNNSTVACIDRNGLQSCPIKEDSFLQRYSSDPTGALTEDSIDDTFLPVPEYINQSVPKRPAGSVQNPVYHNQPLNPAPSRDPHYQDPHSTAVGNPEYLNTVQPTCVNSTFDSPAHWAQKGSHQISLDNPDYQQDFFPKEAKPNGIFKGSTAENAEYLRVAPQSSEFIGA
Sequence of Fibroblast growth factor 10 (Homo sapiens) (O15520 whole entry, looked up): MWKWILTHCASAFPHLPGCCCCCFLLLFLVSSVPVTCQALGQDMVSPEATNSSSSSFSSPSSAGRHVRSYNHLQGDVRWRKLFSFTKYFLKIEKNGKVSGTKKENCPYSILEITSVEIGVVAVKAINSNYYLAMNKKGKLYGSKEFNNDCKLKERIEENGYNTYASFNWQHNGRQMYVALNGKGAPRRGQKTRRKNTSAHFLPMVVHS
Sequence of Torsin-1A-interacting protein 1 (Homo sapiens) (Q5JTV8 whole entry, looked up): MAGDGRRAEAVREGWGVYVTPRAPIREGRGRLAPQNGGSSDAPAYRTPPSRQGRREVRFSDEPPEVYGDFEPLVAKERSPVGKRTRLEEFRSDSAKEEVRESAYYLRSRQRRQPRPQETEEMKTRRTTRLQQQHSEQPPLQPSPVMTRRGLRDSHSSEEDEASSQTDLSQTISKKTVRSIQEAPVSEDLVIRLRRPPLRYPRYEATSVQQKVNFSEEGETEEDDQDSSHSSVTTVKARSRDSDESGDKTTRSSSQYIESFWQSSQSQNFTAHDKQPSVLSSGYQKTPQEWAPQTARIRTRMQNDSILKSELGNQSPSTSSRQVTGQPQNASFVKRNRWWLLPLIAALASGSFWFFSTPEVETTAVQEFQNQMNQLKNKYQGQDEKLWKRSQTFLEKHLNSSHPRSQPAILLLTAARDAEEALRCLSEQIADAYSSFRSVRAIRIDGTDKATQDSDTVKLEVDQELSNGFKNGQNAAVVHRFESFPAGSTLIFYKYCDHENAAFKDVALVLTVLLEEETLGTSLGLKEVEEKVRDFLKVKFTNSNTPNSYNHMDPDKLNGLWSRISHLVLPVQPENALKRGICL

| Structure (SMILES) | composite z-score [1] | composite z-score [2] | composite z-score [3] | z-score [4] | composite z-score [5] | composite z-score [6] | composite z-score [7] | composite z-score [8] | composite z-score [9] | composite z-score [10] | composite z-score [11] | z-score [12] | composite z-score [13] | composite z-score [14] | composite z-score [15] | composite z-score [16] | composite z-score [17] | composite z-score [18] | composite z-score [19] | composite z-score [20] |
| --- | --- | --- | --- | --- | --- | --- | --- | --- | --- | --- | --- | --- | --- | --- | --- | --- | --- | --- | --- | --- |
| CN1C2C=C(c3ccc(CO)cc3)C(C3C(=O)N(C(N)=O)C(=O)C32)C1c1cccs1 (stereo not given) | 1.41 | -0.0009 | 0.549 | -0.795 (inactive) | 0.25 | -0.148 | 0.136 | -0.623 | -0.72 | 1.02 | -0.232 | 0.374 | 0.217 | 0.45 | 0.47 | -0.156 | -0.0769 | 0.408 | 1.24 | -1.09 |
| COCCOC(=O)N1C(=O)[C@@]2(c3ccccc31)[C@H](C(=O)N1CCc3cc(OC)c(OC)cc3C1)[C@H]1C(=O)O[C@H](c3ccccc3)[C@H](c3ccccc3)N1[C@@H]2c1ccccc1OCCO | 1 | 0.401 | 0.339 | -0.237 (inactive) | 0.626 | 1.28 | 0.329 | 0.606 | 0.214 | 0.635 | 0.583 | -1.51 | 0.284 | 1.25 | 0.868 | -0.124 | 0.319 | 0.185 | 0.987 | 2.42 |
| O=C1O[C@@H](c2ccccc2)[C@@H](c2ccccc2)N2[C@@H](c3ccc(OCCO)cc3)[C@]3(C(=O)Nc4ccc(C#CCCO)cc43)[C@@H](C(=O)N3CCN(c4ncccn4)CC3)[C@H]12 | 1.13 | 0.0868 | 0.319 | 0.952 (inactive) | 1.19 | 0.935 | 0.16 | 1.07 | 0.116 | 0.666 | 1.44 | -0.347 | 0.669 | 0.732 | 0.073 | 0.0115 | 0.151 | -0.601 | 0.842 | 1.75 |
| C[C@@H]1CC[C@H]2C(=O)N3[C@@H](CC[C@@H](C)[C@@H]3c3cccc(N4CCOCC4)c3)C(=O)N2[C@H]1c1cccc(Br)c1 | 1.1 | 0.113 | 0.26 | 0.0479 (inactive) | 0.695 | 0.989 | 0.31 | 0.53 | 0.327 | 0.6 | 0.396 | -1.97 | 0.458 | 0.361 | -0.0482 | -0.0357 | -0.138 | 0.0205 | 0.868 | 1.6 |
| Cc1ccc(S(=O)(=O)N[C@H]2COC(=O)CC=C[C@H](C)COC(=O)N[C@@H](C)C(=O)CC=C[C@@H]2C)cc1 | 0.38 | -0.589 | -1.38 | -0.381 (inactive) | 0.588 | 0.604 | 0.831 | 1.4 | 2.08 | 0.283 | -0.417 | -0.47 | 1.05 | -0.643 | -1.39 | -0.1 | -0.0243 | -0.345 | 0.0478 | 0.0411 |
| C=CC[C@]1(C(N)=O)N=C(c2ccc(OCCCO)cc2)O[C@H]1c1ccccc1CN=[N+]=[N-] | 0.255 | 0.683 | 1.24 | -0.783 (inactive) | 0.0555 | 0.518 | -1.03 | -0.325 | -0.632 | 1.46 | 1.03 | -1.33 | -1.11 | 1.91 | 1.14 | -0.124 | -0.203 | 0.165 | 1.87 | 1.03 |
| CC(C)[Si](OCC[C@H]1O[C@]2(C(=O)N(Cc3ccccc3)c3ccccc32)[C@@H](C)[C@@H]1[Si](C)(C)O)(C(C)C)C(C)C | 0.54 | -0.0907 | -0.0768 | 0.467 (inactive) | -0.189 | -0.922 | -0.102 | -0.0398 | 0.0477 | 0.438 | 0.161 | -1.22 | -0.261 | 0.214 | 0.3 | -0.216 | 0.0204 | 0.0073 | 0.153 | -0.513 |
| O=C1O[C@H](c2ccccc2)[C@H](c2ccccc2)N2[C@H]1[C@@H](C(=O)Nc1nc3ccccc3s1)[C@]1(C(=O)Nc3ccc(C#CC4=CCCCC4)cc31)[C@H]2c1ccccc1OCCO | 1.51 | -0.0804 | -0.262 | -1.69 (inactive) | 1.14 | 1.02 | 0.516 | 1.27 | 0.574 | 0.345 | 1.35 | -1.67 | 0.59 | 1.31 | 0.149 | -0.0714 | -0.263 | 0.184 | 0.715 | 1.04 |
